Screens as filed in PubChem.
In the library only some 3.6% were active in any assay of this set; here they are far more common.
IMPase Li inh: qHTS Assay for Identifying the Cell-Membrane Permeable IMPase Inhibitors: Potentiation with Lithium | CHO-M1 cells, IP1 TR-FRET (IP-One), carbachol + lithium | Potency, µM (doses to about 59.4 µM), for the others: at the highest dose activity, negative = IMPase inhibition, usual class: inhibitors | actives 0.35% (n = 210,000) | AID 1457, 2008;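 further: IP1 builds up when IMPase is blocked and the TR-FRET signal falls; plate controls were basal vehicle for no effect and high inhibitor control for full effect; nearly all actives have a fitted effect of over 50% in size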
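Lithium-sensitised IP1 accumulation assay; M1-expressing CHO cells treated 30 min at 37C with compound. Competitive antibody detection by time-resolved FRET followed a 10 min room-temperature lysis step.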
Sfp inh: qHTS Assay for Inhibitors of Bacillus subtilis Sfp phosphopantetheinyl transferase (PPTase). AID 1490, 2009. Biochemical Sfp PPTase activity, qHTS. Potency, µM, for the others: largest response in the series, negative = inhibition, usual class: inhibitors. 4'-phosphopantetheinyl transferase ffp (Bacillus subtilis), Q9F4F7. actives 3.5% (n = 310,000);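 further: the enzyme is Sfp with the accession as filed and its product quenches rhodamine fluorescence; 0% = enzyme reaction without inhibitor and -100% = no enzyme wells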
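With Hepes-Na pH 7.6 buffer containing 10 mM MgCl2, Sfp (15 nM) modified BHQ-2-YbbR (12.5 uM) using rhodamine-CoA (5 uM). Two reads 30 minutes apart at 525/598 nm yielded each well's rate.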
Epigenetic reg: Quantitative High-Throughput Screen for Regulators of Epigenetic Control; AID 1865, 2009; actives 0.2% (n = 280,000); murine LDR cells, GFP reporter derepression, 30 h; Potency, µM (series often up to 53.9 µM), for inactives: at the highest dose GFP activation, most hits filed as activators; further: % of control where 0% means no effect; nearly all actives have a fitted effect of over 60% in size
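In this reporter-derepression format, murine cells bearing a silenced integrated CMV-GFP locus incubate with test compound (30 h, 37 C), then are washed and imaged; fluorescent objects of 20–120 um count as induced cells.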
JMJD2E inh: qHTS Assay for Inhibitors of Human Jumonji Domain Containing 2E (JMJD2E). Lysine-specific demethylase 4E (Homo sapiens), B2RXH2. JMJD2E catalytic domain, FDH-coupled NADH fluorescence (FDH is formaldehyde dehydrogenase). Potency, µM (doses to about 57.1 µM), for the others: top-dose activity change, negative = inhibition, most hits filed as inhibitors. actives 1.6% (n = 230,000); active means well fitted inhibition curve with a large enough effect, not every such curve was filed as active; inconclusive means small, poorly fitted or top-dose-only effect, or another doubt; inactive means no such curve, though single readings can be large or run the other way;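 further: 0% = wells with enzyme and -100% = buffer wells without enzyme; nearly all actives have a fitted effect of over 50% in size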
Target sequence (B2RXH2 1-337 limits assumed): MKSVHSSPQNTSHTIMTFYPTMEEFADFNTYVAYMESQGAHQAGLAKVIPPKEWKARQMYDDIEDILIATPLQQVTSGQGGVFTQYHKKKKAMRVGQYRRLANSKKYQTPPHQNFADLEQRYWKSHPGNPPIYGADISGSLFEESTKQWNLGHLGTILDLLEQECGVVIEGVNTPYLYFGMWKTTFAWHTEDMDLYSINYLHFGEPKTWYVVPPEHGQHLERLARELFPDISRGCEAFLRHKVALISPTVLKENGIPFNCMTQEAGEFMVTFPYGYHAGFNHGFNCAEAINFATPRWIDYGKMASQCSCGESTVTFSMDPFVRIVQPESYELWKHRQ
KAT2A inh: qHTS Assay for Inhibitors of GCN5L2; Histone acetyltransferase KAT2A (Homo sapiens), Q92830; GCN5L2 HAT assay, ThioGlo1 CoA-SH fluorescence; Potency, µM (top dose mostly 58.9 µM), inactives show at the highest dose activity change, negative = inhibition, hits mostly inhibitors; actives 0.21% (n = 390,000); further: on the % scale 0 is the no-effect control and ±100 the full control effect
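qHTS, 1536-well. 20nM enzyme, pH 7.5 HEPES/EDTA/Tween-20 buffer; 15 min compound preinc., RT. Start: 75uM H3(1-25), 70uM AcCoA, 50uM ThioGlo1. Read Ex340/Em540 at t=0 (autofluorescence flag) and t=20 min.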
NPSR antag: qHTS Assay for Antagonists of the Neuropeptide S Receptor: cAMP Signal Transduction | Q6W5P4 | CHO-NPSR cells, cAMP TR-FRET, antagonist mode | Potency, µM (series often up to 38.3 µM), inactives show at the top dose activity change, negative = inhibition, hits mostly inhibitors | actives 1% (n = 220,000) | AID 1461, 2008; further: on the % scale 0 is the no-effect control and ±100 the full control effect; nearly all actives have a fitted effect of over 50% in size
Target sequence (Q6W5P4 whole entry, looked up): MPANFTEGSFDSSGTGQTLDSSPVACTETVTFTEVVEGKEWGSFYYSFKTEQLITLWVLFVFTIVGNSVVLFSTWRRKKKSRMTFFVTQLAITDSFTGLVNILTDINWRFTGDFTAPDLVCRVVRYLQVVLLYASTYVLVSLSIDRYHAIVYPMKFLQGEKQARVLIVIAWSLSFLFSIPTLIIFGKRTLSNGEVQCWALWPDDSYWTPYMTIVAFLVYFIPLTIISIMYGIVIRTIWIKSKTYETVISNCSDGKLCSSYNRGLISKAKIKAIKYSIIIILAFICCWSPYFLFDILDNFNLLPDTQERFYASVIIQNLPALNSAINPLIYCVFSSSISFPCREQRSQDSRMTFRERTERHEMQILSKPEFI
The depositor's hits bear a star; ! = not confirmed by another sample; [ ] = remark or other dose. Unless noted, the call rests on the fitted dose curve; in most records, active means well fitted curve in the direction sought with a large enough effect; inconclusive means small, poorly fitted or top-dose-only effect, or another doubt; inactive means no such curve, though single readings can be large; an effect the other way counts as inactive or inconclusive. Potency means the concentration at half of the fitted maximal effect.

`O=C(O)c1cccc(-c2ccc(/C=C3/SC(=Nc4ccccc4)N(Cc4cccnc4)C3=O)o2)c1` gave Sfp inh 50.1µM* and KAT2A inh -9.4%.
For COc1cccc(C(=O)N2CCN(C(=O)c3cccc4ccccc34)CC2)c1OC the results were IMPase Li inh 11.8%[38.3 µM], Sfp inh 15.2%, Epigenetic reg 1.5%, JMJD2E inh 3.7%, KAT2A inh -2.7% and NPSR antag 9.1%[46.1 µM].
Screening N#CNC(N)=Nc1ccc(Cl)cc1 returned IMPase Li inh 2.5%.
`Cc1ccc(-n2c(-c3ccccc3)n[nH]c2=S)cc1` gave IMPase Li inh -15.2%, Sfp inh 79.4µM*, Epigenetic reg -1.2%, JMJD2E inh inconclusive, KAT2A inh -17.1% and NPSR antag -0.7%[46.1 µM].
Screening Cc1ccc(CN2C(=O)N/C(=C\c3cccn3-c3cccc(C(=O)O)c3)C2=O)cc1 returned IMPase Li inh -5.4%, Sfp inh 50.1µM*, Epigenetic reg -1.5%, JMJD2E inh 0.2%, KAT2A inh inconclusive and NPSR antag -44.5%.
For O=C(CNC(=S)NC(=O)c1ccc(Cl)cc1)c1ccccc1 the results were IMPase Li inh 10µM*, Sfp inh -2.3%, Epigenetic reg 1.1%, JMJD2E inh 5.7%, KAT2A inh -3.8% and NPSR antag -4.2%.
COC(=O)C1=C(C)N(Cc2ccccc2)C(=NCC2CC2)N[C@H]1c1ccc(Br)cc1 was read as Sfp inh 56.2µM* and KAT2A inh 0.9%.
`COc1ccc(-c2[nH]n(-c3ccc([N+](=O)[O-])cc3)c(=O)c2C=NCCN2CCNCC2)cc1` gave IMPase Li inh 5.8%, Sfp inh 19.0%, Epigenetic reg 2.2%, JMJD2E inh -26.7%, KAT2A inh -4.8% and NPSR antag 15.2%.
CCCCN(C)CCNC(=O)C1CCN(c2nc3ccc(CC)cc3s2)CC1 was read as Epigenetic reg 1.6% and KAT2A inh 2.2%.
N#CC(c1ccc(Cl)cc1)c1ccc2c(C(F)(F)F)cc(C(F)(F)F)nc2n1 (stereo unspecified) was read as IMPase Li inh 36.3%[38.3 µM], Sfp inh 11.2%, Epigenetic reg -6.1%, JMJD2E inh 0.2%, KAT2A inh 0.0% and NPSR antag 6.31µM*.
Screening CCc1ccc([C@@H]2CC=C(C(=O)O)[C@H](c3ccccc3)N2S(=O)(=O)c2ccc(C)cc2)cc1 returned KAT2A inh -7.1%.
For O=S(=O)(NCc1nc2cccnc2n1Cc1ccccc1Cl)c1ccc2c(c1)CCCC2 the results were Epigenetic reg 2.2% and KAT2A inh -8.9%.
For COC(=O)NC(C(=O)OC)(C(=O)OC)c1ccccc1 the results were IMPase Li inh 10.0%, Sfp inh -0.4%, Epigenetic reg 2.3% and JMJD2E inh 2.8%.
For CCOc1ccc2nc3sc(C(=O)N4CCOCC4)c(N)c3cc2c1 the results were IMPase Li inh 5.1%, Sfp inh 31.6µM*, Epigenetic reg 7.4%, JMJD2E inh -0.7%, KAT2A inh -3.6% and NPSR antag 14.4%.
Screening Cc1cc(C)c2[nH]c(=S)cc(C)c2c1 returned IMPase Li inh -15.3%[38.3 µM], Sfp inh 16.6%, Epigenetic reg 1.5%, JMJD2E inh 5.0%, KAT2A inh 0.7% and NPSR antag 19.3%[46.1 µM].
O=C(/C(=C/O)N=Nc1ccccc1)c1cccs1 was read as IMPase Li inh 10.5%, Sfp inh -7.2%, Epigenetic reg -1.4%, JMJD2E inh -2.5%, KAT2A inh -22.6% and NPSR antag 10µM*.
Screening CC(C)[C@H](NC(=O)[C@H](CC(=O)O)NC(=O)CNC(=O)[C@@H](N)CCCN=C(N)N)C(=O)O returned Sfp inh 9.1% and KAT2A inh -7.2%.
Screening Cc1cccc(/C=C/C(=O)c2ccc(NC3=NCCCS3)cc2)c1 returned IMPase Li inh 13.3%, Sfp inh -14.3%, Epigenetic reg 3.3%, JMJD2E inh -7.7%, KAT2A inh -12.7% and NPSR antag -55.6%.
For COc1cccc(CN2CCNC(=O)C2CC(=O)NCCc2nc(C)c(C)s2)c1OC (stereo unspecified) the results were IMPase Li inh 8.0%, Sfp inh 44.7µM*, Epigenetic reg 1.9%, JMJD2E inh -18.4%, KAT2A inh -3.2% and NPSR antag -17.0%.
CC(C)c1nc2sc(C(=O)O)c(N)c2c2c1CCCC2 was read as Sfp inh 56.2µM*, Epigenetic reg -0.9%, JMJD2E inh -1.1%, KAT2A inh -3.9% and NPSR antag 6.0%.
`CCCCCCCC1=Cc2ccccc2C(C(C(=O)OC)C(=O)OC)N1C(=O)OC` (stereo unspecified) gave IMPase Li inh 8.7%, Sfp inh -10.4% and JMJD2E inh -4.2%[11.4 µM].
COc1ccc(/C=N/Nc2cc(C)nc3ccccc23)cc1 was read as Sfp inh 28.2µM* and KAT2A inh -9.9%.
COc1ccc(C(=O)/C=C/C(=O)N(CC(=O)NC2CCCCC2)Cc2ccccc2OC)c(O)c1 was read as IMPase Li inh 16.8%, Sfp inh 3.16µM*, Epigenetic reg inconclusive, JMJD2E inh -21.4%, KAT2A inh -2.4% and NPSR antag inconclusive.
`CCC1CC=CC2C1C(=O)N(Cc1ccccc1)C2c1ccc2ccccc2c1` (stereo unspecified) gave Sfp inh 2.0%.
Screening Cc1noc(-c2ccc(-c3noc(-c4ccc(C(F)(F)F)cc4)n3)cc2)n1 returned Epigenetic reg 0.0% and KAT2A inh 2.7%.
`OC[C@@H]1O[C@@H](Oc2ccc(O)cc2)[C@H](O)[C@@H](O)[C@@H]1O` gave Sfp inh 16.9% and KAT2A inh 8.6%.
Screening CCCCCCN(C(=O)CCCCCN1C(=O)NC(c2ccc(-c3ccccc3)cc2)C(C(=O)OCc2ccccc2)=C1C)C(C)C(=O)NCCCC (stereo unspecified) returned IMPase Li inh 10.2%, Sfp inh 10.8%, Epigenetic reg 3.9%, JMJD2E inh 35.5µM*!, KAT2A inh -1.7% and NPSR antag -17.3%.
For COc1cc2nc(N3CCN(C(=O)[C@H]4CCCO4)CC3)nc(N)c2cc1OC the results were IMPase Li inh 11.5%, Sfp inh -0.9%, Epigenetic reg -0.3% and JMJD2E inh inconclusive.
For CN1CCCN(Cc2ccccc2Br)CC1 the results were Sfp inh 79.4µM* and KAT2A inh -10.7%.
